Among the data in PubChem BioAssay (Tox21) are Potency and outcome values, retold here.

Inconclusive results are not listed. Unmarked numbers belong to inactive results. Active and inactive are the calls of the source. Unless noted, the call rests on the fitted dose curve; in most records, active means well fitted curve in the direction sought with a large enough effect in the repeat runs; inconclusive means weak or mixed curves; inactive means no such curve, though single readings can be large; an effect the other way counts as inactive or inconclusive.

Assay [1] is described as follows: qHTS assay to identify small molecule agonists of the vitamin D receptor (VDR) signaling pathway - cell viability counter screen (AID 743224). Further: nearly all actives have a fitted effect of over 50% in size. Further: potency means the concentration at half of the fitted maximal effect. In a few lines:
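Viability is measured in the same wells as the VDR-bla reporter assay: after 16 h compound treatment and 2 h substrate loading, CellTiter-Glo is added and luminescence read 30 min later.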
(In general: In qHTS, concentration-response curves come from the screen itself.)

The nature of assay [2]: qHTS assay to identify small molecule agonists of the NFkB signaling pathway (AID 1159509; active means well fitted curve in the direction sought with a large enough effect in the signal ratio in the repeat runs, not every such curve was filed as active; the % refers to the signal ratio; further: series mostly up to about 61 µM). In a few lines:
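NFkB-bla ME-180 cells with a beta-lactamase reporter under an NF-kB response element were plated overnight, treated with compounds in DMSO for 5 hr at 37 C, then loaded with FRET substrate for 1.5 hr at room temperature.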

The nature of assay [3]: qHTS assay to identify small molecule agonists of the NFkB signaling pathway - cell viability counter screen (AID 1159515; calls by dose curve; further: series mostly up to about 61 µM; nearly all actives have a fitted effect of over 55% in size). Put shortly:
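Multiplexed viability readout: after the 5 hr compound exposure and 1.5 hr FRET substrate step, CellTiter-Glo reagent went into the same NFkB-bla ME-180 wells; ATP luminescence was measured after 30 min at room temperature.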

Assay [4] in a line: qHTS assay to identify small molecule agonists of the endoplasmic reticulum stress response signaling pathway (AID 1159516; active means well fitted activation curve with a large enough effect in the signal ratio in the repeat runs, not every such curve was filed as active; the % refers to the signal ratio). In a few lines: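 Tox21 10K library screened in quantitative HTS format on ESRE-bla HeLa cells, a beta-lactamase reporter under ER stress response element control; 5 hr treatment, FRET read.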
Assay [5] in a line: qHTS assay to identify small molecule agonists of the endoplasmic reticulum stress response signaling pathway - cell viability counter screen (AID 1159517; calls by dose curve; further: series mostly up to about 61 µM; nearly all actives have a fitted effect of over 50% in size). Put shortly:
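Luminescence readout: CellTiter-Glo, 30 min RT, same wells as the ESRE-bla reporter read. HeLa ESRE-bla, 1,500 cells/well, o/n 37 C; cpd 5 hr 37 C/5% CO2.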

A short description of assay [6]: qHTS assay to identify small molecule agonists of the AP-1 signaling pathway - cell viability counter screen (AID 1159525; calls by dose curve; further: nearly all actives have a fitted effect of over 55% in size). In a few lines: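 ME-180 AP-1-bla, 2500 cells/well, Opti-MEM + 0.5% dialyzed FBS; overnight 37 °C; cpd 15-pt titration, 5 h 37 °C; CellTiter-Glo 30 min RT; luminescence read; normalised to TOAB and DMSO controls.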
Assay [7] in a line: qHTS assay to identify small molecule antagonists of the retinoid acid receptor (RAR) signaling pathway - cell viability counter screen (AID 1159551). Further: nearly all actives have a fitted effect of over 35% in size. Put shortly:
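Cytotoxicity counter screen in C3RL4 cells: 6 h compound exposure with 1 uM retinol (final), viability from cellular ATP by luminescence.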

Assay [8] can be described thus: qHTS assay to identify small molecule antagonists of the retinoic acid receptor (RAR) signaling pathway (AID 1159552; further: nearly all actives have a fitted effect of over 50% in size; further: potency means the concentration at half of the fitted maximal effect). Put shortly:
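Antagonism of retinol-induced RARE reporter activity was measured in C3RL4 cells. Exposure to compounds and 1 uM final retinol lasted 6 hr at 37 C, with luminescence as endpoint.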

Assay [9] is described as follows: qHTS assay to identify small molecule agonists of the retinoic acid receptor (RAR) signaling pathway (AID 1159553). Further: potency means the concentration at half of the fitted maximal effect. Put shortly: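 Agonist activity was scored in C3RL4 cells bearing a retinoic acid response element luciferase construct. Cells were treated with compounds for 6 hr at 37 C, and luciferase signal was measured as luminescence.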
Assay [10] is described as follows: qHTS assay to identify small molecule antagonists of the vitamin D receptor (VDR) signaling pathway - cell viability counter screen (AID 743225). Further: nearly all actives have a fitted effect of over 50% in size. Put shortly:
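Same-well multiplex: following 16 h treatment of HEK 293T cells carrying a UAS-driven beta-lactamase reporter with compound and agonist (3 nM final), and a 2 h FRET substrate step, CellTiter-Glo was added and luminescence read after 30 min.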

Assay [11] concerns the target Nuclear receptor ROR-gamma (Homo sapiens) (UniProt P51449). The experiment in a line: qHTS assay to identify small molecule antagonists of the retinoid-related orphan receptor gamma (ROR-gamma) signaling pathway (AID 1159521; further: nearly all actives have a fitted effect of over 50% in size; further: potency means the concentration at half of the fitted maximal effect). In a few lines:
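Inducible-expression reporter assay: doxycycline (1 uM final) switched on RORγ in CHO cells bearing a ROR response element-luciferase construct, with test compounds present from 2 h beforehand. Decreased luminescence after 16 h defined antagonist activity.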

A short description of assay [12]: qHTS assay to identify small molecule agonists of the RXR signaling pathway - cell viability counter screen (AID 1159529). In a few lines: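 Counter screen: CellTiter-Glo luminescence. Cells: RXR-alpha-UAS-bla HEK 293T. Medium: 2% charcoal-stripped FBS. Treatment: 16 h, 37 C. Reagent incubation: 30 min, RT.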
Assay [13] can be described thus: qHTS assay to identify small molecule antagonists of the retinoid-related orphan receptor gamma (ROR-gamma) signaling pathway - cell viability counter screen (AID 1159520). Further: nearly all actives have a fitted effect of over 50% in size. Put shortly:
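Tet-on ROR gamma CHO cells (1,000/well) were plated 4 hr, given compounds in DMSO for 2 hr at 37 C, then induced with 1 uM final doxycycline for 16 hr. Viability was read as ATP by CellTiter-Glo luminescence after 30 min.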

The nature of assay [14]: qHTS assay to identify small molecule agonists of the AP-1 signaling pathway (AID 1159526; calls by dose curve).
The target of assay [15] is Retinoic acid receptor RXR-alpha (Homo sapiens) (UniProt P19793). The experiment in a line: qHTS assay to identify small molecule agonists of the RXR signaling pathway (AID 1159527; calls by dose curve; further: nearly all actives have a fitted effect of over 35% in size; further: potency means the concentration at half of the fitted maximal effect). In a few lines: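 Compounds in DMSO were added to RXR-alpha-UAS-bla HEK 293T cells kept in 2% charcoal-stripped serum, and incubated 16 hr at 37 C with 5% CO2. Reporter signal came from a 2 hr B/G FRET substrate step.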
Sequence of Retinoic acid receptor RXR-alpha (Homo sapiens) (P19793 whole entry, looked up): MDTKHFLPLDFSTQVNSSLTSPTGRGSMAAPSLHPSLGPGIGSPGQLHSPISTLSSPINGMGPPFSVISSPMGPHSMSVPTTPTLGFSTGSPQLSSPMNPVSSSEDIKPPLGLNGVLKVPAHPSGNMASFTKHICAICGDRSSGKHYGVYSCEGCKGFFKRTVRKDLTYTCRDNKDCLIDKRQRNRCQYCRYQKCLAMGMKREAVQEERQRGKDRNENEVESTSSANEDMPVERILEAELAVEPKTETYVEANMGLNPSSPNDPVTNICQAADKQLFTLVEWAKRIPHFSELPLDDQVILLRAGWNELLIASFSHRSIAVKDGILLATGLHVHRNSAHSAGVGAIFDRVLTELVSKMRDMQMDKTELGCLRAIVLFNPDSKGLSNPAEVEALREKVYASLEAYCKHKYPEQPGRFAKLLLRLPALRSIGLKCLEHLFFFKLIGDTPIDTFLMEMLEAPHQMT

Consider `CCCCN(CCCC)C(=S)SSC(=S)N(CCCC)CCCC`, for which the Potency was 12.2 µM (active) in assay [1] and 1.52 µM (active) in assay [9]. Further, the result in [2], in assay [3], in assay [4], in assay [5] and in [6] was inactive. Besides, the Potency entry in assay [7] and in [8] was “inactive” in each case.
Regarding `CCCCC(=O)O[C@]1(C(=O)CO)[C@@H](C)C[C@H]2[C@@H]3CCC4=CC(=O)C=C[C@]4(C)[C@@]3(F)[C@@H](O)C[C@@]21C`, the Potency entry in assay [10], in assay [12] and in [7] was “inactive” each time. For the same compound, the result in [2], in assay [3], in assay [4], in [5] and in assay [6] was inactive. Also, the Potency in assay [11] is 30.6 µM (active); in assay [8], 61.1 µM (active).
On to `CC(C)(C)C(=O)O`, for which the Potency entry in [1], in [10], in assay [13], in assay [11], in assay [12] and in [7] was “inactive” throughout. For the same compound, the Potency entry in assay [8] was “inactive”. In addition, the result in assay [2], in assay [3], in assay [4], in assay [6] and in assay [14] was inactive. Besides, the Potency in [15] is 39.1 µM (active).
In the case of `CC1C2CC(CC2C2CCCC(O)C2)C1(C)C` (stereo unspecified), the Potency in [1] was 49 µM (active). Also, the compound was called inactive in assay [2], in [3], in assay [4] and in assay [5]. The Potency result in [11] is “inactive”.
As for `CO[C@H]1C=CO[C@@]2(C)Oc3c(C)c(O)c4c(O)c(c5c(c4c3C2=O)=NC2(CCN(CC(C)C)CC2)N=5)NC(=O)/C(C)=C\C=C/[C@H](C)[C@H](O)[C@@H](C)[C@@H](O)[C@@H](C)[C@H](OC(C)=O)[C@@H]1C`, the Potency entry in assay [10], in assay [12], in assay [7] and in assay [9] was “inactive” in each case. Also, the result in assay [2], in assay [3], in assay [4], in assay [5], in assay [6] and in assay [14] was inactive. In addition, in assay [11], the Potency is 53.3 µM (active).
On to `CC1=CC(=O)CC(C)(C)C1(O)/C=C/C(C)=C\C(=O)O` (stereo unspecified), for which the Potency entry in [1], in assay [10], in assay [13], in assay [11], in assay [15] and in [12] was “inactive” throughout. Besides, the Potency entry in assay [7], in assay [8] and in assay [9] was “inactive” each time. Moreover, the compound was called inactive in [2], in assay [3], in assay [4], in assay [6] and in assay [14].
`Cc1ccc(S)cc1`: the Potency entry in assay [1], in assay [10], in [11], in assay [12] and in [7] was “inactive” throughout. In addition, the compound was called inactive in assay [2], in assay [3], in assay [4], in assay [5], in assay [6] and in [14].
For the compound `CCCCCCCCCCCCCCC[C@H](O)[C@@H](N)CO`, the Potency result in assay [1], in assay [10], in [11], in [12], in assay [7] and in assay [8] was “inactive” in each case. Further, the compound was classed as inactive in assay [2], in assay [3], in assay [4], in assay [5], in assay [6] and in assay [14].
Consider `CC[C@H](NC(=O)c1cc(F)ccc1NS(=O)(=O)c1cccc2cccnc12)c1ccccc1`, for which the Potency entry in [1], in assay [10], in assay [7], in [8] and in [9] was “inactive” each time. Moreover, the compound was classed as inactive in assay [2], in assay [3], in assay [4], in assay [5] and in [6]. Further, the Potency in assay [11] was 10.3 µM (active).
On to `COc1ccccc1N=Nc1c(S(=O)(=O)O)cc2cc(S(=O)(=O)O)cc(NC(C)=O)c2c1O`, for which the Potency entry in assay [1], in [10], in [8] and in assay [9] was “inactive” in each case. Moreover, the outcome in [2], in assay [3], in assay [4], in assay [5], in [6] and in [14] was inactive.
Take `NC(=O)N(O)[C@@H]1COc2cc(OCc3ccccc3)ccc21`: the Potency result in [1], in assay [10], in [11] and in [7] was “inactive” throughout. Moreover, the outcome in assay [2], in assay [3], in assay [4], in assay [5] and in assay [6] was inactive.
